Shown are actives, neighbours in structure and some others; about 1.6% of the full set was active somewhere.
KCNQ2 pot – potentiators of rat KCNQ2 potassium channel; CHO-K1 KCNQ2, FluxOR thallium flux fluorescence; stronger effect = higher value; 310,000 tested, 0.54% active; B-score at 10 µM; Potassium voltage-gated channel subfamily KQT member 2 (Rattus norvegicus), O88943;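 active means fluorescence ratio B-score at least 3 SD of library B-scores, with initial fluorescence B-score within 3 of them, cut at about 5.3 in these data; same plate scores as AID 2156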;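 further: B-score of peak minus minimum over baseline fluorescence ratio after K+ and Tl+ stimulus; positive B-score means potentiation of KCNQ2 with more thallium influx and brighter signal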
KCNQ2 block – rat KCNQ2 potassium channel inhibitors, primary screen, cell-based, CHO-K1, FluxOR thallium flux, B-score | Potassium voltage-gated channel subfamily KQT member 2 (Rattus norvegicus), O88943 | 20 min; stronger effect = lower value | B-score at 10 µM | 310,000 tested, 1.1% active | AID 2156, 2009;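 active means fluorescence ratio B-score at most minus 3 library SDs, with starting brightness B-score within 2 library SDs, cut at about -5.5 in these data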
KCNQ2 inh conf – rat KCNQ2 potassium channel inhibitors, confirmation, cell-based, thallium flux. shares compounds with KCNQ2 block. KCNQ2-expressing cells, inhibition; stronger effect = lower value. activity change, negative = inhibition, % at 10 µM. 1,000 tested, 57% active. AID 493025, 2011;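 further: 0% = vehicle wells and values are ratio percent relative to vehicle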
KCNQ1 spec – human KCNQ1 channel inhibition, counter-screen for KCNQ2 inhibitor project, cell-based, FluxOR thallium flux | shares compounds with KCNQ2 block | KCNQ1-expressing cells, FluxOR thallium flux fluorescence; stronger effect = lower value | activity change, negative = inhibition, % at 10 µM | 1,000 tested, 15% active | AID 493026, 2011;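 active means activity change at least 3 SD of negative controls below their mean in both duplicate wells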;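 further: CHO cells stably transfected with KCNQ1 and depolarized by potassium stimulus; peak minus minimum fluorescence over baseline after thallium addition; 0% = vehicle negative control and -100% = blank without thallium stimulus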
Target sequence (P51787 whole entry, looked up): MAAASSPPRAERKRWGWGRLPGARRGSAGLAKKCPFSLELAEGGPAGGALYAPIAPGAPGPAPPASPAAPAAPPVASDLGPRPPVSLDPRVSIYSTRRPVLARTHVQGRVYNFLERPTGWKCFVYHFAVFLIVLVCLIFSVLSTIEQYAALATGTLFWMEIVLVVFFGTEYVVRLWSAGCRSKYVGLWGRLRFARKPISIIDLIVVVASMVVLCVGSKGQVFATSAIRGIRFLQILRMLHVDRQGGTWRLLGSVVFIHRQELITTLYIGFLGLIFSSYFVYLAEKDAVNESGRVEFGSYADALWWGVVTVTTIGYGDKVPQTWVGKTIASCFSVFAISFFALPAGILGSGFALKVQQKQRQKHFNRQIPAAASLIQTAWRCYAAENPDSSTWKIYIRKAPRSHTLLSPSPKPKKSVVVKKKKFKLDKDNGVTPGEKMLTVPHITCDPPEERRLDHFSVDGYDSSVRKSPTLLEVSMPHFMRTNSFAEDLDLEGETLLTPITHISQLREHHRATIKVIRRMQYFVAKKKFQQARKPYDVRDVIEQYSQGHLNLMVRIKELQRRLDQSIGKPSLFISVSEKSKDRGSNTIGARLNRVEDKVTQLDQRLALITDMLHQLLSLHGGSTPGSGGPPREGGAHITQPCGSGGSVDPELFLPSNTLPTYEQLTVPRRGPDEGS
CHO Tl ctr – thallium flux change in parental CHO cells, counter-screen for KCNQ2 inhibitor project | shares compounds with KCNQ2 block | stronger effect = lower value | activity change, % at 10 µM | 1,000 tested, 14% active;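 further: 0% = vehicle negative controls with stimulus buffer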
KCNQ2 inh confirm – rat KCNQ2 channel inhibitors, confirmation, cell-based, automated patch clamp, single concentration; calls only at 10 µM; KCNQ2-expressing cells, automated patch clamp current; AID 588531, 2011; 550 tested, 49% active; shares compounds with KCNQ2 block
Numbers without * were called inactive; i = inactive; x = no result given; + = active, no number. Unless noted, how the calls were made is not given here.

SMILES	KCNQ2 pot	KCNQ2 block	KCNQ2 inh conf	KCNQ1 spec	CHO Tl ctr	others
Cc1ccccc1Sc1c(C#N)c(-c2ccccc2)nn1C	-10	-10*	-36%*	-36%*	-32%*	KCNQ2 inh confirm=i
COc1ccc(C(=O)CSc2nnc(CNC(=O)c3ccccc3F)n2C)cc1OC	0.81	i	x	x	x
Cc1ccc(CN=c2c([N+](=O)[O-])nn(-c3cccc(C)c3)n2O)cc1	-7	-7*	-19%*	i	i	KCNQ2 inh confirm=i
CCCCCOC(=O)CC(C(=O)OCCCCC)N1CCCCC1 (stereo not given)	-9.2	-9.2*	-34%*	-32%*	-30%*	KCNQ2 inh confirm=i
COc1cc(NC(=O)CN2C(=O)COc3ccc(S(=O)(=O)N4CCCC4)cc32)cc(OC)c1	x	i	x	x	x
Cc1nnc(C)n1/N=C/c1cc(Br)ccc1O	x	i	x	x	x
O=C(Nc1cc(Sc2nc3ccccc3s2)cc([N+](=O)[O-])c1)c1ccccc1	x	i	x	x	x
CCCNC(=O)C1CCN(c2cc(-c3ccccc3)nc3ncnn23)CC1	0.46	i	x	x	x
COc1ccc(-c2cc(C(=O)N3CC(C)CC(C)C3)c3ccccc3n2)cc1OC (stereo not given)	-11	-11*	-31%*	i	i	KCNQ2 inh confirm=+
Cc1cc(C)c(-c2noc(C(=O)OC(C)(C)C)c2C(=O)OC(C)(C)C)c(C)c1	-10	-10*	i	i	i
COc1ccc(C(=O)NCCc2nnc3ccc(SCC(=O)Nc4ccccc4)nn23)cc1	x	i	x	x	x
O=C1OCCC1Sc1nc2ccccc2c(=O)n1-c1ccc(F)cc1 (stereo not given)	x	i	x	x	x
COc1ccccc1CNC(=O)COC(=O)c1cccc(S(=O)(=O)N2CCCCC2)c1	x	i	x	x	x
O=C(CCN1CCN(c2ccccc2F)CC1)c1ccc(Br)cc1	-8.5	-8.5*	i	i	i
CCOc1ccc2oc(C(=O)N3CCN(c4ccccc4OCC)CC3)c(C)c2c1	-9.8	-9.8*	i	i	i
COc1ccc(C)cc1NS(=O)(=O)c1ccc2c(c1)N(C)CCO2	x	i	x	x	x
O=C(c1cccc(Cl)c1)N1CCN(Cc2ccc3c(c2)OCO3)CC1	x	i	x	x	x
CCN1C(=O)/C(=C/N(C(C)=O)c2ccccc2)N(c2ccccc2)C1=S	-9.6	-9.6*	i	i	i
O=C(c1ccc2c(c1)OCO2)C1CCCN(Cc2c(F)ccc(F)c2F)C1 (stereo not given)	x	i	x	x	x
COc1ccc2oc(C(=O)OCC(=O)N3CCC(C)CC3)c(C)c2c1	4.6	i	x	x	x
CC(=O)c1cc2c(cc1NC(=O)CN1Cc3ccccc3C1=O)OCO2	x	i	x	x	x
Cc1ccccc1NC1=C(C(=O)c2ccccc2)N(C)S(=O)(=O)c2ccccc21	-8.1	-8.1*	-29%*	i	i	KCNQ2 inh confirm=+
CC1=C(C(=O)NC(C)c2ccc3c(c2)OCCO3)C2(CCC(C)CC2)OC1=O (stereo not given)	-10	-10*	-26%*	i	i	KCNQ2 inh confirm=+
CN(Cc1cccnc1)C(=O)CNC(=O)c1ccc(Cl)cc1Cl	0.03	i	x	x	x
COc1ccccc1C(=O)N/C(=C/c1ccc(Br)cc1)C(=O)N1CCCC1	x	i	x	x	x
SMILES	KCNQ2 pot	KCNQ2 block	KCNQ2 inh conf	KCNQ1 spec	CHO Tl ctr	others
O=C(Nn1cc(C(=O)Nc2ccccc2F)c2ccccc2c1=O)c1cnccn1	x	i	x	x	x
CCCC(=O)Nc1c(-c2cccc(OC)c2)c(=O)c2ccccc2n1C	0.22	i	x	x	x
OC(CNCCc1ccccc1)COc1ccc(OCC(O)CNCCc2ccccc2)cc1 (stereo not given)	x	i	x	x	x
Cc1ccc2c(c1)N(CC(=O)NC(C)CCc1ccccc1)C(=O)c1cccnc1O2 (stereo not given)	x	i	x	x	x
Cc1cc(C(=O)Nc2ccc3nc(C)sc3c2)c2ccccc2n1	1.1	i	x	x	x
CCn1c(C)c(C)c2cc(C(=O)N3CCCC3)ccc21	0.37	i	x	x	x
NC(=O)CSc1nnc(-c2ccccn2)n1Cc1ccco1	x	i	x	x	x
CCNS(=O)(=O)c1ccc(CCC(=O)N2CCC(C)CC2)cc1	0.99	i	x	x	x
Cc1ccnc(Cc2ccccc2)n1	x	i	x	x	x
COCc1cc(CN2CCCC(C(=O)Nc3cccc(-n4cnnn4)c3)C2)ccc1OC (stereo not given)	0.02	i	x	x	x
Cc1ccn2c(/C=N/OCc3ccc(F)cc3)c(-c3ccc(Cl)cc3)nc2c1	-9	-9*	-26%*	i	i	KCNQ2 inh confirm=+
Cc1nc(NCCCO)c(C#N)c2c1COC(C)(C)C2	x	i	x	x	x
Cc1ccc2nc(-c3ccccc3)cc(C(=O)N3CC(C)OC(C)C3)c2c1 (stereo not given)	-9.3	-9.3*	-30%*	i	i	KCNQ2 inh confirm=+
COc1cc(NC(=O)c2cc3nc(-c4ccccc4)cc(-c4ccccc4)n3n2)cc(OC)c1OC	-7.1	-7.1*	i	i	i
CCN(CC)S(=O)(=O)c1ccc(N2CCOCC2)c(NC(=O)COc2ccccc2)c1	-6.8	-6.8*	-31%*	i	i	KCNQ2 inh confirm=+
CCN1/C(=C/c2ccc3cc(C)ccc3[n+]2CC)Sc2ccccc21	x	i	x	x	x
C=CCNC(=O)/C(C#N)=C/c1ccccc1Cl	-6.7	-6.7*	i	i	i
CCOc1cc(CNCCO)cc(Br)c1OCc1ccc(Cl)cc1	-8.1	-8.1*	i	i	i
C=CCNC(=O)c1onc(CSc2ccc(F)c(F)c2)c1C(=O)NCC=C	0.09	i	x	x	x
O=C(O)c1cc(Cl)c(Cl)cc1C(=O)N(Cc1ccccc1)Cc1ccccc1	-7.5	-7.5*	-30%*	i	i	KCNQ2 inh confirm=+
CCC1COCCS(=O)(=O)N1Cc1ccc(C)cc1 (stereo not given)	1.2	i	x	x	x
Cc1ccccc1OCC(=O)Nc1ccccc1-c1ccccc1	-6.6	-6.6*	i	i	i
CC(C(=O)Nc1cccc([N+](=O)[O-])c1)N1C(=O)NC2(CCCC2)C1=O (stereo not given)	0.54	i	x	x	x
COc1ccccc1N1CCN(C(=O)c2c(C)cc(=O)oc2C)CC1	0.41	i	x	x	x
COCCn1c(-c2ccco2)csc1=Nc1cccnc1	x	i	x	x	x
SMILES	KCNQ2 pot	KCNQ2 block	KCNQ2 inh conf	KCNQ1 spec	CHO Tl ctr	others
CCCOc1ccc2cc(C(=O)NCc3ccccc3)c(=O)oc2c1	0.58	i	x	x	x
N#Cc1ccccc1COc1cccc2c1CCCC2O (stereo not given)	x	i	x	x	x
CCCCCOc1ccc(C(C)(O)C(CN2CCOCC2)c2ccccc2)cc1 (stereo not given)	x	i	x	x	x
O=C(Nc1ccccc1)N1N=C(c2ccc(F)cc2)CC1c1ccc(F)cc1 (stereo not given)	-6.7	-6.7*	i	i	i
O=C1C(c2ccc(F)cc2)N(C2CCCCC2)C(=O)CN1C1CCCC1 (stereo not given)	x	i	x	x	x
O=C(Cn1ccc(C(F)(F)F)n1)N=Nc1c(O)[nH]c2ccc(Br)cc12	-9.3	-9.3*	-27%*	i	i	KCNQ2 inh confirm=+
O=C(/C=C/c1ccccc1Cl)c1cccnc1	-8	-8*	-36%*	-32%*	-32%*	KCNQ2 inh confirm=i
